{
  "source": "PubChem BioAssay",
  "key": {"[1]": {"experiment": "growth inhibition of DIPG glioma cells, dose response, cell-based, SU-DIPG-XVII, MIPE5.0, CellTiter-Glo, qHTS (AID 1347060);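 for AC50: cells exposed to compound for 48 hours before viability readout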", "settings": "SU-DIPG-XVII viability, CellTiter-Glo ATP luminescence"}, "[2]": {"experiment": "growth inhibition of DIPG glioma cells, dose response, cell-based, SU-DIPG-XIII, MIPE4.0, CellTiter-Glo, qHTS (AID 1347061; cut-off not given, nearly all actives have AC50 up to about 37 µM;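 note: cells exposed to compound for 48 hours before readout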)", "settings": "SU-DIPG-XIII viability, CellTiter-Glo ATP luminescence"}, "[3]": {"experiment": "growth inhibition of DIPG glioma cells, dose response, cell-based, JHH-DIPG-1, MIPE4.0, CellTiter-Glo, qHTS (AID 1347062; cut-off not given, nearly all actives have AC50 up to about 27 µM;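 for AC50: cells exposed to compound for two days before readout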)", "settings": "JHH-DIPG-1 viability, CellTiter-Glo ATP luminescence"}, "[4]": {"experiment": "growth inhibition of DIPG glioma cells, dose response, cell-based, SU-DIPG-IV, MIPE4.0, CellTiter-Glo, qHTS (AID 1347063; cut-off not given, nearly all actives have AC50 up to about 30 µM;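 note: compound exposure lasted 48 hours before the viability readout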)", "settings": "SU-DIPG-IV viability, CellTiter-Glo ATP luminescence"}, "[5]": {"experiment": "viability loss in pontine glioma line – cell-based, SU-DIPG-XXV, MIPE5.0, CellTiter-Glo, qHTS, dose response (AID 1347065);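 note: cells exposed to compound for 48 hours before ATP readout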", "settings": "CellTiter-Glo ATP luminescence"}, "[6]": {"experiment": "SU-DIPG-VI glioma cell viability, MIPE4.0 library, CellTiter-Glo luminescence, qHTS (AID 1347066; cut-off not given, nearly all actives have AC50 up to about 30 µM;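 note: cells exposed to compound for 48 hours before readout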)", "settings": "CellTiter-Glo ATP luminescence"}, "[7]": {"experiment": "SU-DIPG-XXV glioma cell viability, MIPE5.0 library, qHTS (AID 1347068; cut-off not given, nearly all actives have IC50 up to about 30 µM;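 for IC50: cells exposed to compound for 48 hours before viability readout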)"}, "[8]": {"experiment": "modifiers of HSF1 nuclear foci, imaging, Selleck Cancer Library (AID 1347162; in the data active = plate-normalised HSF1 focus index below about 0.46)", "settings": "human cells, at 10 µM; SSMD: measured here: HSF1 foci SSMD mean; cell count: measured here: cell number; plate-normalised HSF1 focus index: stronger effect = lower value"}, "[9]": {"experiment": "JHH-DIPG-1 glioma cell viability, MIPE5.0 library, CellTiter-Glo luminescence, qHTS (AID 1347067);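 note: cells exposed to compound for 48 hours before readout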", "settings": "JHH-DIPG-1 glioma viability, CellTiter-Glo ATP luminescence"}, "[10]": {"experiment": "growth inhibition of DIPG glioma cells, dose response, cell-based, SU-DIPG-XIII, MIPE5.0, CellTiter-Glo, qHTS (AID 1347064; cut-off not given, nearly all actives have AC50 up to about 23 µM;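 for AC50: cells exposed to compound for 48 hours before the viability read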)", "settings": "SU-DIPG-XIII viability, CellTiter-Glo ATP luminescence"}, "[11]": {"experiment": "sensitizers of A549 cells to miR-34 induction, primary screen, imaging, A549 dox-inducible miR-34, nuclei and caspase counts (AID 1347080;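 active = compounds whose cell count with miR-34 switched on is under 0.7 times the count with it off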)", "settings": "A549 miR-34 inducible, Hoechst nuclei count, 48 h"}, "[12]": {"experiment": "survival rescue of mitochondrial mutant cells in low glucose, primary screen, MELAS cybrids, Rieske KO mouse fibroblasts, CellTiter-Glo (AID 1508586;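 active = mean z-score across replicates of 1.96 or higher in either the MELAS or the Rieske mutant cell line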;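 note: z relative to plate mean and SD of compound and empty wells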)"}, "[13]": {"settings": "stronger effect = lower value, cell number ratio, induced over uninduced"}, "[14]": {"settings": "measured here: relative caspase fold change +Dox/-Dox"}, "[15]": {"settings": "measured here: total cells with miR-34 induction, stronger effect = lower value"}, "[16]": {"settings": "measured here: total cells without miR-34 induction"}, "[17]": {"settings": "MELAS cybrid survival, CellTiter-Glo 48 h, stronger effect = higher value"}, "[18]": {"settings": "Rieske KO mouse fibroblast survival, CellTiter-Glo 72 h"}},
  "note": "Records with an inconclusive call do not appear. The source made the active and inactive calls. Unless noted, no cut-off is given here; in the data, nearly all actives have AC50 up to about 26 µM.",
  "data": [
    {"compound": "COc1nc(-c2ccc3c(c2)OCO3)n(-c2ccc(NC(=O)CSc3ccccc3)cc2)n1", "values": [
      {"measurement": "outcome", "setting": "[1]", "result": "inactive"},
      {"measurement": "outcome", "setting": "[2]", "result": "inactive"},
      {"measurement": "outcome", "setting": "[3]", "result": "inactive"},
      {"measurement": "outcome", "setting": "[4]", "result": "inactive"},
      {"measurement": "outcome", "setting": "[5]", "result": "inactive"},
      {"measurement": "outcome", "setting": "[6]", "result": "inactive"},
      {"measurement": "outcome", "setting": "[7]", "result": "inactive"},
      {"measurement": "SSMD", "setting": "[8]", "result": 0.993},
      {"measurement": "cell count", "setting": "[8]", "result": 6960},
      {"measurement": "plate-normalised HSF1 focus index", "setting": "[8]", "result": "1.06 (inactive)"}
    ]},
    {"compound": "C=C1C(=O)OC(CCCCCCCC)C1C(=O)O", "note": "(stereo not drawn)", "values": [
      {"measurement": "outcome", "setting": "[1]", "result": "inactive"},
      {"measurement": "outcome", "setting": "[2]", "result": "inactive"},
      {"measurement": "outcome", "setting": "[3]", "result": "inactive"},
      {"measurement": "outcome", "setting": "[4]", "result": "inactive"},
      {"measurement": "outcome", "setting": "[5]", "result": "inactive"},
      {"measurement": "outcome", "setting": "[6]", "result": "inactive"},
      {"measurement": "outcome", "setting": "[9]", "result": "inactive"},
      {"measurement": "outcome", "setting": "[7]", "result": "inactive"}
    ]},
    {"compound": "OC[C@H]1OC(O)C[C@@H](O)[C@@H]1O", "note": "(stereo partly drawn)", "values": [
      {"measurement": "outcome", "setting": "[1]", "result": "inactive"},
      {"measurement": "outcome", "setting": "[2]", "result": "inactive"},
      {"measurement": "outcome", "setting": "[3]", "result": "inactive"},
      {"measurement": "outcome", "setting": "[4]", "result": "inactive"},
      {"measurement": "outcome", "setting": "[5]", "result": "inactive"},
      {"measurement": "outcome", "setting": "[6]", "result": "inactive"},
      {"measurement": "outcome", "setting": "[9]", "result": "inactive"},
      {"measurement": "outcome", "setting": "[7]", "result": "inactive"}
    ]},
    {"compound": "Cn1c2cc(S(C)=O)sc2c2cnn(Cc3cccc(N)c3)c(=O)c21", "note": "(stereo not drawn)", "values": [
      {"measurement": "outcome", "setting": "[1]", "result": "inactive"},
      {"measurement": "outcome", "setting": "[2]", "result": "inactive"},
      {"measurement": "outcome", "setting": "[3]", "result": "inactive"},
      {"measurement": "outcome", "setting": "[4]", "result": "inactive"},
      {"measurement": "outcome", "setting": "[5]", "result": "inactive"},
      {"measurement": "outcome", "setting": "[6]", "result": "inactive"},
      {"measurement": "outcome", "setting": "[9]", "result": "inactive"},
      {"measurement": "outcome", "setting": "[7]", "result": "inactive"}
    ]},
    {"compound": "C[C@@]1(c2cc(-c3cncnc3)c(F)cc2F)CCSC(N)=N1", "values": [
      {"measurement": "outcome", "setting": "[1]", "result": "inactive"},
      {"measurement": "AC50", "setting": "[2]", "result": "14.8 µM (active)"},
      {"measurement": "AC50", "setting": "[3]", "result": "14.8 µM (active)"},
      {"measurement": "outcome", "setting": "[10]", "result": "inactive"},
      {"measurement": "outcome", "setting": "[5]", "result": "inactive"},
      {"measurement": "outcome", "setting": "[6]", "result": "inactive"},
      {"measurement": "outcome", "setting": "[9]", "result": "inactive"},
      {"measurement": "outcome", "setting": "[7]", "result": "inactive"},
      {"measurement": "fold change", "setting": "[11]; [13]", "result": "0.883 (inactive)"},
      {"measurement": "fold change", "setting": "[11]; [14]", "result": 1.05},
      {"measurement": "cell count", "setting": "[11]; [15]", "result": 8550},
      {"measurement": "cell count", "setting": "[11]; [16]", "result": 9680},
      {"measurement": "z-score", "setting": "[12]; [17]", "result": "-0.425 (inactive)"},
      {"measurement": "z-score", "setting": "[12]; [18]", "result": 0.36}
    ]},
    {"compound": "Nc1nc2c(c(=O)[nH]1)N(C=O)[C@H](CNc1ccc(C(=O)N[C@@H](CCC(=O)O)C(=O)O)cc1)CN2", "values": [
      {"measurement": "outcome", "setting": "[1]", "result": "inactive"},
      {"measurement": "outcome", "setting": "[2]", "result": "inactive"},
      {"measurement": "outcome", "setting": "[3]", "result": "inactive"},
      {"measurement": "outcome", "setting": "[10]", "result": "inactive"},
      {"measurement": "outcome", "setting": "[5]", "result": "inactive"},
      {"measurement": "outcome", "setting": "[6]", "result": "inactive"},
      {"measurement": "outcome", "setting": "[9]", "result": "inactive"},
      {"measurement": "outcome", "setting": "[7]", "result": "inactive"}
    ]},
    {"compound": "Cc1c(Cn2c(C)nc3c(C(=O)O)cc(N4CCOCC4)cc32)cccc1C(F)(F)F", "values": [
      {"measurement": "outcome", "setting": "[1]", "result": "inactive"},
      {"measurement": "outcome", "setting": "[2]", "result": "inactive"},
      {"measurement": "outcome", "setting": "[3]", "result": "inactive"},
      {"measurement": "outcome", "setting": "[10]", "result": "inactive"},
      {"measurement": "outcome", "setting": "[5]", "result": "inactive"},
      {"measurement": "outcome", "setting": "[6]", "result": "inactive"},
      {"measurement": "outcome", "setting": "[9]", "result": "inactive"},
      {"measurement": "outcome", "setting": "[7]", "result": "inactive"},
      {"measurement": "fold change", "setting": "[11]; [13]", "result": "0.907 (inactive)"},
      {"measurement": "fold change", "setting": "[11]; [14]", "result": 0.358},
      {"measurement": "cell count", "setting": "[11]; [15]", "result": 8050},
      {"measurement": "cell count", "setting": "[11]; [16]", "result": 8880},
      {"measurement": "z-score", "setting": "[12]; [17]", "result": "-0.351 (inactive)"},
      {"measurement": "z-score", "setting": "[12]; [18]", "result": 0.912}
    ]},
    {"compound": "C[N+](C)([O-])CCNc1ccc(NCC[N+](C)(C)[O-])c2c1C(=O)c1c(O)ccc(O)c1C2=O", "values": [
      {"measurement": "AC50", "setting": "[1]", "result": "9.34 µM (active)"},
      {"measurement": "outcome", "setting": "[2]", "result": "inactive"},
      {"measurement": "outcome", "setting": "[3]", "result": "inactive"},
      {"measurement": "outcome", "setting": "[4]", "result": "inactive"},
      {"measurement": "outcome", "setting": "[6]", "result": "inactive"},
      {"measurement": "IC50", "setting": "[7]", "result": "0.00132 µM (active)"}
    ]},
    {"compound": "CC(C)(C)OC(=O)CN(Cc1ccc(Cl)cc1)Cc1ccc([N+](=O)[O-])s1", "values": [
      {"measurement": "AC50", "setting": "[1]", "result": "18.6 µM (active)"},
      {"measurement": "outcome", "setting": "[2]", "result": "inactive"},
      {"measurement": "outcome", "setting": "[3]", "result": "inactive"},
      {"measurement": "AC50", "setting": "[10]", "result": "16.6 µM (active)"},
      {"measurement": "AC50", "setting": "[5]", "result": "11.8 µM (active)"},
      {"measurement": "outcome", "setting": "[6]", "result": "inactive"},
      {"measurement": "outcome", "setting": "[7]", "result": "inactive"}
    ]}
  ]
}
